These results are taken from PubChem BioAssay (NCI).

Values joined by “and” are separate entries in the source; they are usually repeats but may differ in a detail not shown here. Equal values may be shown once. The panel holds about 83,000 compounds, 20% with a hit somewhere; the sample as a whole holds those more often.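 Compound tested at a single concentration for 48 hours in 96-well plates; a percent growth value below 10 was scored as active.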 Unmarked numbers belong to inactive results. Active and inactive are the calls of the source.

This test relates to MDA-MB-468 breast. In words: NCI-60 one-dose screen, 48 h (100 = growth as untreated, 0 = no growth, -100 = all killed). The note with it: 10 µM unless noted.
On to `Nc1ccccc1SC(CC(=O)c1ccccc1)c1cccc([N+](=O)[O-])c1` (stereo not given), for which the growth is 85.9% and 77.9%. As for `NNC(=O)Cc1ccccc1`, the figure is 92.3%; as for `CCN(CC)CCOc1ccc(Nc2ncc3cc(-c4c(Cl)cccc4Cl)c(=O)n(CCOC)c3n2)cc1`, 3.97% (active); as for `C/C(=N\O)c1ccc(NC(=O)CSc2nnc(-c3cc(-c4ccc(S(C)(=O)=O)cc4)nc4ccccc34)n2-c2ccccc2)cc1`, 92.6%. Regarding `COc1ccc(NC(=S)NNc2ccc(-c3ccc(OC)c(OC)c3)nn2)cc1`, the growth was 109%. As for `CCOC(=O)C/C(=N\Nc1cc(=O)[nH]c2ccc(Br)cc12)C(=O)OCC`, the growth was 99.3%. The figure for `CCNc1cc(S(=O)(=O)O)ccc1C` is 97.2%; for `CCCCN(CCCC)CCCN=c1nc2c(c(N)n1-c1ccccc1)c(=S)n(-c1ccccc1)c(=S)n2-c1ccccc1` it is -89.9% (active). The figure for `Nc1c(C(=O)Nc2cccc(Br)c2)sc2nc3c(cc12)C(=O)CCC3` is 32.1%; for `COc1ccc(-c2cc(-c3ccccc3)nc(SCCCC(=O)NO)n2)cc1OC` it is -2.2% (active); for `CCOC(=O)c1cnc2c(OC)ccc(OC)c2c1Cl` it is 113%. As for `CC(C)(C)c1ccc(OCCOC(=O)CBr)cc1`, the figure is 87.6%; as for `O=S(=O)(O)c1ccc(N/N=C/c2ccccc2Cl)cc1`, 107%; as for `O=C(c1ccccc1)C1(Br)CCCCC1`, 90.3%. Consider `COc1cc(Br)c(-c2nc(-c3ccccc3)c(-c3ccccc3)n2Cc2ccccc2)cc1OC`, for which the growth was 54%.
